Test results published in PMC5540273 (PLoS ONE, 2017).

How the values were obtained:
Details in all cases: concentration: 1 μM, replicates: in singlicate; n = 1
FLT3-autoinhibited = tested on: FLT3-autoinhibited
FLT3 = tested on: FLT3
FLT4 = tested on: FLT4
FRK = tested on: FRK
FYN = tested on: FYN
GAK = tested on: GAK
GCN2(Kin.Dom.2,S808G) = tested on: T1, GCN2(Kin.Dom.2,S808G)
T1 construct: gene EIF2AK4

GRK1 = tested on: GRK1
GRK2 = tested on: T2, GRK2
T2 construct: gene ADRBK1

GRK3 = tested on: T3, GRK3
T3 construct: gene ADRBK2
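Further: KINOMEscan kinase panel screen.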

| Compound | %Inh (FLT3-autoinhibited) [%] | %Inh (FLT3) [%] | %Inh (FLT4) [%] | %Inh (FRK) [%] | %Inh (FYN) [%] | %Inh (GAK) [%] | %Inh (GCN2(Kin.Dom.2,S808G)) [%] | %Inh (GRK1) [%] | %Inh (GRK2) [%] | %Inh (GRK3) [%] |
| --- | --- | --- | --- | --- | --- | --- | --- | --- | --- | --- |
| Cc1cn2c(=O)cc(N3CCOCC3)nc2n1Cc1cccc(Cl)c1Cl [GSK2334006] | 10 | 13 | 39 | 28 | 23 | 35 | 12 | 2 | 3 | 0 |
| COC(=O)Nc1nc2cc(Oc3ccc(NC(=O)Nc4cc(F)ccc4F)cc3)ccc2[nH]1.Cl [GW701424] | 14 | 99.2 | 85 | 20 | 0 | 0 | 0 | 11 | 0 | 50 |
| CCc1ccnc(/C=C/c2n[nH]c3cc(Sc4ccccc4C(=O)NC)ccc23)c1 | 7 | 19 | 99.9 | 17 | 0 | 0 | 18 | 2 | 18 | 7 |
| Cn1ccc2ncnc(Oc3ccc(NC(=O)Nc4ccncc4)c(Cl)c3)c21 | 0 | 0 | 0 | 0 | 0 | 0 | 11 | 7 | 0 | 0 |
| Cc1cccc(-c2nc(-c3ccc(S(C)(=O)=O)cc3)sc2-c2ccncc2)c1 | 2 | 14 | 8 | 0 | 0 | 5 | 0 | 0 | 0 | 3 |
| O=c1cc(N2CCOCC2)nc2n(Cc3cccc4ccccc34)ccn12 [GSK2333389] | 3 | 10 | 8 | 0 | 0 | 1 | 1 | 13 | 0 | 0 |
| Cc1c2ccc(N(C)c3ccnc(Nc4cccc(S(N)(=O)=O)c4)n3)cc2nn1Cc1ccccc1.Cl.Cl [GW787226] | 29 | 98.5 | 99.9 | 65 | 75 | 0 | 62 | 0 | 0 | 0 |
| NS(=O)(=O)c1cccc(-c2ccc3nccc(-c4cccc(S(N)(=O)=O)c4)c3c2)c1 [GW867253] | 0 | 0 | 0 | 0 | 0 | 14 | 3 | 27 | 0 | 0 |
| Cc1nnc(-c2ccc3ncc(-c4ccc(S(C)=O)cc4)n3c2)o1 (centres unmarked) | 20 | 4 | 6 | 29 | 10 | 9 | 0 | 9 | 43 | 0 |
| c1ccc(-c2cc(-c3c[nH]nc3-c3ccccn3)ccn2)cc1 [GW576604] | 0 | 0 | 0 | 0 | 20 | 78 | 1 | 0 | 0 | 17 |
| Cc1c(Cn2c(C)nn3c(=O)cc(N4CCOC(C)C4)nc23)cccc1C(F)(F)F (centres unmarked) [GSK2344444] | 3 | 0 | 11 | 0 | 2 | 0 | 0 | 1 | 0 | 0 |
| CN(C(=O)c1ccc(-c2cc(-c3c[nH]nc3-c3ccccn3)ccn2)cc1)C1CCOCC1 [GW810083] | 0 | 8 | 0 | 6 | 1 | 9 | 2 | 10 | 18 | 18 |
| Cc1cccc(-c2nc(Nc3ccc4ncsc4c3)c3ccccc3n2)n1 [GW867588] | 12 | 2 | 0 | 0 | 4 | 0 | 4 | 0 | 9 | 0 |
| CC(C)(C)n1cnc2c(N)ncnc21 [SKF-97359] | 0 | 19 | 0 | 0 | 0 | 0 | 29 | 0 | 39 | 24 |
| O=C(Nc1cccc(-c2nn3ncccc3c2-c2ccnc(Nc3cccc(C(F)(F)F)c3)n2)c1)c1c(F)cccc1F [GSK299495] | 0 | 41 | 40 | 88 | 62 | 1 | 8 | 6 | 0 | 33 |
| COCCNC(=O)c1ccc(-c2cc(C(=O)NC3CC3)cc(F)c2C)cc1 [GW868318] | 0 | 15 | 5 | 32 | 2 | 0 | 12 | 32 | 0 | 18 |
| N#Cc1c(N2CCOCC2)sc(-c2ccn[nH]2)c1-c1ccc(Cl)cc1 | 12 | 0 | 0 | 0 | 0 | 0 | 0 | 15 | 0 | 25 |
